The campaign covered roughly 5,500 compounds. About 2,000 (36%) were called active. Not shown: some 18% with an inconclusive outcome. No stated cut-off is given here; in the data, active means normalized growth mostly below about 0.91 (no sharp cut-off); inconclusive means no clear call, values can overlap the other calls; inactive means mostly above about 0.92. The list shows a part of the results.
Assay: chemical genetic growth profiling, strain panel (AID 1159580);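 further: tested at 20 µM; growth read once vehicle control cultures reached saturation at 30 °C; 1 = growth at the plate median or of vehicle wells; lower values mean less growth of the strain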
Conditions: S. cerevisiae deletion strains, growth OD
[1] = locus YHR030C, strain SLT2, active compounds read low
[2] = locus YJL095W, strain BCK1, active compounds read low

Measured: normalized growth

COc1ccc(-c2coc3cc(O)ccc3c2=O)c(O)c1O
inactive: locus YBR009C, strain hhf1, active compounds read low 0.955 | locus YBR171W, strain sec66, active compounds read low 0.984 | locus YCL016C, strain dcc1, active compounds read low 0.94 | locus YCL061C, strain MRC1, active compounds read low 0.925 | locus YCL069W, strain vba3, active compounds read low 0.979 | locus YCR088W, strain abp1, active compounds read low 0.971 | locus YDL005C, strain med2, active compounds read low 0.979 | locus YDL040C, strain nat1, active compounds read low 0.999 | locus YDR001C, strain nth1, active compounds read low 0.976 | locus YDR137W, strain rgp1, active compounds read low 1.06 | locus YDR159W, strain sac3, active compounds read low 1.05 | locus YDR195W, strain ref2 0.992 | locus YDR335W, strain msn5, active compounds read low 0.948 | locus YDR392W, strain spt3, active compounds read low 0.869 | locus YEL003W, strain gim4, active compounds read low 0.977 | locus YEL037C, strain rad23, active compounds read low 0.969 | locus YEL061C, strain CIN8 (second series), active compounds read low 0.963 | locus YER016W, strain bim1, active compounds read low 0.94 | locus YER111C, strain swi4, active compounds read low 0.933 | locus YER155C, strain BEM2 (second series), active compounds read low 0.944 | locus YGL167C, strain pmr1, active compounds read low 0.979 | locus YGL227W, strain vid30, active compounds read low 0.989 | locus YGL240W, strain doc1, active compounds read low 0.964 | locus YHR013C, strain ard1, active compounds read low 0.861 | [1] 1.02 | locus YHR079C, strain IRE1, active compounds read low 1.02 | locus YJL092W, strain hpr5, active compounds read low 0.975 | locus YJL095W, strain BCK1 (second series), active compounds read low 0.952 | [2] 1.01 | locus YJL115W, strain asf1, active compounds read low 0.968 | locus YJL129C, strain trk1, active compounds read low 1.03 | locus YJL154C, strain vps35, active compounds read low 0.988 | locus YJR066W, strain TOR1, active compounds read low 0.927 | locus YKR026C, strain gcn3, active compounds read low 0.995 | locus YKR091W, strain srl3, active compounds read low 0.991 | locus YLL001W, strain dnm1, active compounds read low 0.971 | locus YLL026W, active compounds read low 0.98 | locus YLL041C, strain sdh2, active compounds read low 0.968 | locus YLR027C, strain aat2, active compounds read low 0.93 | locus YLR113W, strain HOG1, active compounds read low 1.01 | locus YLR221C, strain rsa3, active compounds read low 0.92 | locus YLR258W, strain gsy2, active compounds read low 0.947 | locus YLR320W, strain mms22, active compounds read low 0.905 | locus YLR370C, strain arc18, active compounds read low 0.916 | locus YLR384C, strain iki3, active compounds read low 0.998 | locus YML120C, strain ndi1, active compounds read low 1 | locus YMR125W, strain sto1, active compounds read low 1.01 | locus YMR129W, active compounds read low 0.967 | locus YMR205C, strain PFK2, active compounds read low 0.971 | locus YMR231W, strain pep5, active compounds read low 0.937 | locus YNL071W, strain lat1, active compounds read low 0.955 | locus YNL183C, strain NPR1, active compounds read low 0.965 | locus YNL248C, strain rpa49, active compounds read low 0.939 | locus YNL322C, strain KRE1 (second series), active compounds read low 0.974 | locus YNR049C, strain mso1, active compounds read low 0.982 | locus YOR001W, strain rrp6, active compounds read low 0.988 | locus YOR070C, strain gyp1, active compounds read low 0.943 | locus YOR080W, strain dia2, active compounds read low 0.986 | locus YOR231W, strain MKK1, active compounds read low 1.04 | locus YOR270C, strain vph1, active compounds read low 0.96 | locus YOR290C, strain snf2, active compounds read low 0.961 | locus YPL078C, strain atp4, active compounds read low 0.991 | locus YPL240C, strain hsp82, active compounds read low 0.975 | locus YPL256C, strain CLN2, active compounds read low 1.02
active: locus YAL021C, strain ccr4, active compounds read low 0.817 | locus YAL026C, strain drs2, active compounds read low 0.818 | locus YAL030W, strain snc1, active compounds read low 0.874 | locus YBL061C, strain skt5, active compounds read low 0.825 | locus YBR023C, strain chs3, active compounds read low 0.877 | locus YBR231C, strain swc5, active compounds read low 0.837 | locus YBR279W, strain paf1, active compounds read low 0.893 | locus YCL011C, strain gbp2, active compounds read low 0.898 | locus YDR069C, strain doa4, active compounds read low 0.762 | locus YDR297W, strain sur2, active compounds read low 0.898 | locus YDR334W, strain swr1, active compounds read low 0.872 | locus YER015W, strain faa2, active compounds read low 0.737 | locus YFR010W, strain ubp6, active compounds read low 0.873 | locus YGL173C, strain kem1, active compounds read low 0.671 | locus YGL253W, strain hxk2, active compounds read low 0.881 | locus YHR027C, strain rpn1, active compounds read low 0.669 | locus YHR142W, strain chs7, active compounds read low 0.86 | locus YJL164C, strain tpk1, active compounds read low 0.863 | locus YJL166W, strain qcr8, active compounds read low 0.817 | locus YKL160W, strain elf1, active compounds read low 0.902 | locus YLR262C, strain YPT6 (second series), active compounds read low 0.743 | locus YLR342W, strain FKS1, active compounds read low 0.753 | locus YLR357W, strain rsc2, active compounds read low 0.749 | locus YMR058W, strain fet3, active compounds read low 0.333 | locus YNL209W, strain ssb2, active compounds read low 0.633 | locus YOR083W, strain WHI5, active compounds read low 0.866 | locus YOR106W, strain vam3, active compounds read low 0.542 | locus YOR265W, strain rbl2, active compounds read low 0.918 | locus YPL051W, strain arl3, active compounds read low 0.686 | locus YPL106C, strain sse1, active compounds read low 0.813

COc1ccccc1-c1coc2cc(O)ccc2c1=O
inactive: locus YBR021W, strain FUR4, active compounds read low 0.987 | locus YBR229C, strain ROT2, active compounds read low 1.01 | locus YCL029C, strain bik1, active compounds read low 1 | locus YDL035C, strain GPR1, active compounds read low 0.983 | locus YDL074C, strain BRE1, active compounds read low 1.02 | locus YDL101C, strain DUN1, active compounds read low 0.995 | locus YDL134C, strain PPH21, active compounds read low 0.963 | locus YDL185W, strain tfp1, active compounds read low 0.999 | locus YDL192W, strain arf1, active compounds read low 1 | locus YDR101C, strain arx1, active compounds read low 0.996 | locus YDR162C, strain NBP2, active compounds read low 0.986 | locus YDR318W, strain mcm21, active compounds read low 1.01 | locus YDR388W, active compounds read low 1.03 | locus YDR502C, strain sam2, active compounds read low 1.02 | locus YEL061C, strain CIN8, active compounds read low 1.02 | locus YER110C, active compounds read low 1.02 | locus YER155C, strain BEM2, active compounds read low 1.02 | locus YER167W, strain BCK2, active compounds read low 1.03 | locus YGL078C, strain dbp3, active compounds read low 1 | locus YGL086W, strain mad1, active compounds read low 1.01 | locus YGL248W, strain PDE1, active compounds read low 1.01 | locus YGR078C, strain PAC10, active compounds read low 0.995 | locus YGR135W, strain pre9, active compounds read low 0.999 | locus YGR252W, strain gcn5, active compounds read low 0.88 | [1] 1.02 | locus YHR079C, strain IRE1 (second series), active compounds read low 1.02 | locus YHR094C, strain hxt1, active compounds read low 1.02 | locus YHR129C, strain ARP1, active compounds read low 1.03 | locus YHR200W, strain rpn10, active compounds read low 1.03 | locus YIL066C, strain RNR3, active compounds read low 1.01 | locus YIL073C, strain SPO22, active compounds read low 1.05 | locus YIL125W, strain kgd1, active compounds read low 1.02 | locus YIR030C, strain dcg1, active compounds read low 1.01 | [2] 1.04 | locus YJL134W, strain LCB3, active compounds read low 1.02 | locus YJL168C, strain set2, active compounds read low 1.02 | locus YJL187C, strain SWE1 (second series), active compounds read low 0.998 | locus YJR043C, strain POL32, active compounds read low 0.971 | locus YKL009W, strain mrt4, active compounds read low 0.993 | locus YKL068W, active compounds read low 1 | locus YKL085W, strain MDH1 (second series), active compounds read low 1 | locus YKL085W, strain MDH1, active compounds read low 1 | locus YKL190W, strain CNB1, active compounds read low 1.02 | locus YKR001C, strain vps1, active compounds read low 0.979 | locus YLR039C, strain RIC1, active compounds read low 1.03 | locus YLR058C, strain SHM2, active compounds read low 1.01 | locus YLR102C, strain apc9, active compounds read low 1.01 | locus YLR262C, strain YPT6, active compounds read low 0.991 | locus YLR268W, strain sec22, active compounds read low 0.997 | locus YLR330W, strain CHS5, active compounds read low 1.03 | locus YLR342W, strain FKS1 (second series), active compounds read low 0.992 | locus YLR371W, strain rom2, active compounds read low 1.02 | locus YLR418C, strain cdc73, active compounds read low 0.969 | locus YML016C, strain PPZ1, active compounds read low 1.04 | locus YML032C, strain rad52, active compounds read low 1.02 | locus YML124C, strain tub3, active compounds read low 1.01 | locus YMR078C, strain ctf18, active compounds read low 1.01 | locus YMR223W, strain ubp8, active compounds read low 0.999 | locus YMR263W, strain SAP30, active compounds read low 1 | locus YMR307W, strain GAS1, active compounds read low 0.909 | locus YNL067W, strain RPL9B, active compounds read low 0.987 | locus YNL233W, strain BNI4, active compounds read low 1.02 | locus YNL250W, strain rad50, active compounds read low 1.02 | locus YNL271C, strain bni1, active compounds read low 1.02 | locus YNL298W, strain CLA4, active compounds read low 1 | locus YNL307C, strain MCK1, active compounds read low 1.02 | locus YNR052C, strain pop2, active compounds read low 1.01 | locus YOL006C, strain TOP1, active compounds read low 1.08 | locus YOL012C, strain htz1 1.12 | locus YOL147C, strain pex11, active compounds read low 1.01 | locus YOR061W, strain CKA2, active compounds read low 1.01 | locus YOR069W, strain VPS5, active compounds read low 1.02 | locus YOR136W, strain idh2, active compounds read low 1.03 | locus YOR144C, strain elg1, active compounds read low 0.999 | locus YOR184W, strain ser1, active compounds read low 0.981 | locus YOR316C, strain cot1, active compounds read low 1.03 | locus YPL055C, strain LGE1, active compounds read low 1 | locus YPL241C, strain CIN2, active compounds read low 0.996 | locus YPR119W, strain clb2, active compounds read low 1 | locus YPR141C, strain kar3, active compounds read low 1.01 | locus YPR163C, strain tif3, active compounds read low 1.02 | locus YPR167C, strain met16, active compounds read low 1.01 | strain wtn01, active compounds read low 0.986
